From the supplement of paper PMC6805474

Key:
[1] = test system: Schistosoma mansoni schistosomula (LE); experiment: XTT viability relative to DMSO control; higher = more viable (less active); settings: 72 h; 10 µM
Experimental: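 XTT/PMS was then added for a further 24 h (72 h total) and A450 was read. % viability = (sample - heat-killed control)/(DMSO control - heat-killed control) x 100, from duplicate wells in two independent experiments.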

[2] = test system: Schistosoma mansoni schistosomula (NMRI); experiment: phenotypic severity score (0-4); higher = more antischistosomal effect, active = 2 or more; settings: 10 µM
[3] = test system: Schistosoma mansoni schistosomula (Liberian); experiment: drug effect (1 - score/DMSO control score) (fraction); higher = more antischistosomal effect, active = 0.5 or more; extreme values may be limits of the assay; settings: 10 µM
In short: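 Drug effect was calculated by comparing the mean score of the test wells with the mean score of the DMSO wells, and any negative value was set to zero. Duplicate wells of 50 Liberian-strain S. mansoni schistosomula, mechanically transformed from cercariae and pre-incubated at least 12 h, received 10 µM compound in Medium 199 with 5% FCS at 37 °C, 5% CO2, with 0.1% DMSO in the comparison wells. Visual scoring at 10× took place at 24, 48 and 72 h on a quarter-point scale from 3 (normal) to 0 (dead), and a plate counted only if its DMSO wells averaged at least 2.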
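For phenotypic severity score (0-4) in this document: visual microscopic scoring of shape, motility and density changes versus 0.5% DMSO solvent controls, one point per descriptor, degeneracy or death scored 4, mean of duplicate wells.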

| SMILES | XTT viability [1] [%] | phenotypic severity score ([2]; 24 h) | phenotypic severity score ([2]; 48 h) | phenotypic severity score ([2]; 72 h) | drug effect ([3]; 24 h) | drug effect ([3]; 48 h) | drug effect ([3]; 72 h) |
| --- | --- | --- | --- | --- | --- | --- | --- |
| O=C(NCc1nnc2n1CCCCC2)c1ccc(-c2ccc(F)cc2)o1 | 97.1 | 1 (inactive) | 0 (inactive) | 0 (inactive) | 0.136 (inactive) | 0.15 (inactive) | 0.182 (inactive) |
| CC1=NN(c2nc3ccccc3s2)C(=O)C1Cc1cccc2ccccc12 (stereo unspecified) | 61.8 | 0 (inactive) | 0 (inactive) | 0 (inactive) | 0.0909 (inactive) | 0.1 (inactive) | 0.127 (inactive) |
| FC(F)(F)c1cc(NCCc2ccccc2)nc(-c2ccccn2)n1 | 58.7 | 1 (inactive) | 2 (active) | 4 (active) | 0.05 (inactive) | 0.514 (active) | 0.394 (inactive) |
| FC(F)(F)c1cccc(-c2nc3c(NCc4ccncc4)nccc3[nH]2)c1 | 90.7 | 0 (inactive) | 0 (inactive) | 0 (inactive) | 0.15 (inactive) | 0.0811 (inactive) | 0.152 (inactive) |
| O=C(C1CCCCC1)N1CC(=O)N2CCc3ccccc3C2C1 (stereo unspecified) | 97.3 | 4 (active) | 4 (active) | 4 (active) | 0.3 (inactive) | 0.351 (inactive) | 0.556 (active) |
| O=C(Cn1ccnc1[N+](=O)[O-])NCc1ccccc1 | 89.2 | 0 (inactive) | 0 (inactive) | 0 (inactive) | 0.15 (inactive) | 0.243 (inactive) | 0.222 (inactive) |
| Cc1cccnc1NC(=O)c1cccc(OCc2c(C)noc2C)c1 | 114 | 0 (inactive) | 0 (inactive) | 0 (inactive) | 0.0909 (inactive) | 0.15 (inactive) | 0.127 (inactive) |
| CCn1cnc2c(Nc3cc(F)cc(F)c3)nc(C#N)nc21 | 97.7 | 4 (active) | 4 (active) | 4 (active) | 0.351 (inactive) | 0.889 (active) | 0.75 (active) |
| CC[C@H](CO)NCCN[C@H](CC)CO | 78.3 | 0 (inactive) | 0 (inactive) | 0 (inactive) | 0.15 (inactive) | 0.135 (inactive) | 0.278 (inactive) |
| O=C(NC1CC1)c1ccc(N2CCC(Cc3ccccc3)CC2)nc1 | 91.1 | 0 (inactive) | 0 (inactive) | 0 (inactive) | 0.1 (inactive) | 0.0811 (inactive) | 0.167 (inactive) |
| CS(=O)(=O)c1ccccc1C(=O)N(Cc1ccccc1)c1ccccc1 | – | 0 (inactive) | 1 (inactive) | 0 (inactive) | 0.182 (inactive) | 0.4 (inactive) | 0.4 (inactive) |
| Cc1nc(-c2ccccn2)nc(N(C)CCc2ccccc2)c1Cl | 20.7 | 1 (inactive) | 4 (active) | 4 (active) | < 0 (inactive) | 0.189 (inactive) | 0.697 (active) |
| c1coc(CNc2nc(N3CCCCC3)nc3ccccc23)c1 | 99.5 | 3 (active) | 2 (active) | 4 (active) | 1 (active) | 1 (active) | 1 (active) |
| O=C(Nc1cccnc1)c1c(O)c2cccc3c2n(c1=O)CC3 | 118 | 0 (inactive) | 0 (inactive) | 0 (inactive) | 0.182 (inactive) | 0.2 (inactive) | 0.0727 (inactive) |
| O=C(C1CCN(c2cc(-n3cccc3)ncn2)CC1)N1CCc2ccccc2C1 | 96.4 | 0 (inactive) | 0 (inactive) | 1 (inactive) | 0.05 (inactive) | 0.111 (inactive) | 0.333 (inactive) |
| O[C@@H](c1cc(C(F)(F)F)nc2c(C(F)(F)F)cccc12)[C@H]1CCCCN1 | – | 4 (active) | 4 (active) | 4 (active) | 0.955 (active) | 1 (active) | 1 (active) |
| CN1CCC(NCc2cccc(-c3ccc(S(=O)(=O)NCc4ccccc4)cc3)c2)CC1 | 19.2 | 0 (inactive) | 2 (active) | 4 (active) | 0.6 (active) | 0.784 (active) | 0.939 (active) |
| CN(C(=O)c1cc2c(-c3cncnc3)cccc2[nH]1)c1ccccc1 | 102 | 0 (inactive) | 0 (inactive) | 0 (inactive) | 0.189 (inactive) | 0.278 (inactive) | 0.375 (inactive) |
| O=C(NCCN1CCCC1)c1cc(NCCN2CCOCC2)nc2ccc(Cl)cc12 | – | 0 (inactive) | 0 (inactive) | 0 (inactive) | 0.15 (inactive) | 0.222 (inactive) | 0.438 (inactive) |
| Cc1[nH]c2ccccc2c1C(c1cccs1)N1CCN(C)CC1 (stereo unspecified) | 6.43 | 3 (active) | 4 (active) | 4 (active) | 1 (active) | 1 (active) | 1 (active) |
| COC(=O)c1c(NC(=O)c2cc3ccccc3oc2=O)sc2c1CCN(Cc1ccccc1)C2 | 76.3 | 0 (inactive) | 3 (active) | 2 (active) | 0.4 (inactive) | 0.222 (inactive) | 0.556 (active) |
| COc1ccc2nc(C)cc(OCC(=O)NCc3ccccc3)c2c1 | 74.7 | 0 (inactive) | 0 (inactive) | 0 (inactive) | 0.0526 (inactive) | 0.0556 (inactive) | < 0 (inactive) |
